Assay outcomes deposited in PubChem BioAssay by National Center for Advancing Translational Sciences (NCATS).
Most compounds without a hit are left out; they make up all but 12% or so of the library.
G9a inh = qHTS Assay for Inhibitors of Histone Lysine Methyltransferase G9a. Histone-lysine N-methyltransferase EHMT2 (Homo sapiens), Q96KQ7. G9a H3K9 monomethylation, AlphaScreen, 2 h. Potency, µM (series often up to 102 µM), inactives show at the highest dose activity, negative = inhibition, most hits filed as inhibitors. actives 8.8% (n = 350,000). AID 504332, 2011; further: on the % scale 0 is the no-effect control and ±100 the full control effect; nearly all actives have a fitted effect of over 75% in size
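Readings reflect AlphaScreen signal from monomethyl-H3K9 antibody detection. HMT at 20 nM; substrate b-H3K9 500 nM; cofactor SAM 20 uM; 2 h RT reaction; compounds tested as titrations in qHTS with 15 min preincubation.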
JMJD2A Tudor = qHTS Assay for Inhibitors of JMJD2A-Tudor Domain; actives 4.4% (n = 390,000); Potency, µM (top dose mostly 114 µM), for the others: top-dose activity change, negative = inhibition, hits mostly inhibitors; AID 504339, 2011; AlphaScreen JMJD2A-Tudor / H3K4me3 peptide binding; Lysine-specific demethylase 4A (Homo sapiens), O75164; further: on the % scale 0 is the no-effect control and ±100 the full control effect; nearly all actives have a fitted effect of over 50% in size
PLK1 PBD block = qHTS for Inhibitors of PLK1-PDB (polo-like kinase 1 - polo-box domain): Primary Screen. AID 720504, 2013. Plk1 PBD binding of FITC phosphopeptide, fluorescence polarization. Potency, µM, for the others: max response, negative = inhibition, usual class: inhibitors. actives 2.8% (n = 360,000). Serine/threonine-protein kinase PLK1 (Homo sapiens), P53350; further: series mostly up to about 57 µM; on the % scale 0 is the no-effect control and ±100 the full control effect; nearly all actives have a fitted effect of over 65% in size
Target sequence (P53350 whole entry, looked up, the tested form may be a part): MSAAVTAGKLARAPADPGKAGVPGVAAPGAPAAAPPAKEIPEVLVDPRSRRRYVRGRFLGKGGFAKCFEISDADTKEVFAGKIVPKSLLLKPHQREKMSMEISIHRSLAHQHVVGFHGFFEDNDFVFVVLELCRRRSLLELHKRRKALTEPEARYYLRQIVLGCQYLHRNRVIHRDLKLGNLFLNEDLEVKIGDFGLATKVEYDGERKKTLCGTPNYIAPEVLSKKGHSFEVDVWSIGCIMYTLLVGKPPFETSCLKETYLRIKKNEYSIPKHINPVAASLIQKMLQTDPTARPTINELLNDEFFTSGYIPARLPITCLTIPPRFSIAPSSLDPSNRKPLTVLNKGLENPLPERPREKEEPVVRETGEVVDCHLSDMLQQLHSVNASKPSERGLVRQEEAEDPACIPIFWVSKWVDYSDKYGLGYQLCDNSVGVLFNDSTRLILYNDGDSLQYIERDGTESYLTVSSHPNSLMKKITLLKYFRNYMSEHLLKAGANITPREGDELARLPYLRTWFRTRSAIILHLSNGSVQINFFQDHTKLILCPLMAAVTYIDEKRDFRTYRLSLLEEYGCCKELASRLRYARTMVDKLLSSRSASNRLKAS
Sfp inh = qHTS Assay for Inhibitors of Bacillus subtilis Sfp phosphopantetheinyl transferase (PPTase); Potency, µM, without a hit: largest response in the series, negative = inhibition, usual class: inhibitors; Biochemical Sfp PPTase activity, qHTS; actives 3.5% (n = 310,000);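 further: the enzyme is Sfp with the accession as filed and its product quenches rhodamine fluorescence; 0% = enzyme reaction without inhibitor and -100% = no enzyme wells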
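Fluorescence-quenching assay: 15 nM Sfp-PPTase preincubated 15 min at room temperature with compound, then 5 uM rhodamine-CoA and 12.5 uM BHQ-2-labelled YbbR peptide added. Fluorescence (ex 525/em 598 nm) read at start and after 30 min; difference gives rate.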
BAZ2B block = qHTS Assay for Inhibitors of BAZ2B; AlphaScreen BAZ2B-H3K14Ac peptide displacement; AID 504333, 2011; Potency, µM (doses to about 114 µM), for the others: top-dose activity change, negative = inhibition, hits mostly inhibitors; actives 4.4% (n = 360,000); further: on the % scale 0 is the no-effect control and ±100 the full control effect; nearly all actives have a fitted effect of over 60% in size
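Protein-peptide AlphaScreen: BAZ2B 50 nM, b-H3K14Ac 50 nM, 1x PBS pH 7.4 + 0.01% Tween-20. Preincubation 30 min RT; cpd 30 min RT (top 110 uM); beads 20 min RT, light-protected.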
HP1b chromo inh = HTS for Inhibitors of HP1-beta Chromodomain Interactions with Methylated Histone Tails | AID 540317, 2011 | Chromobox protein homolog 1 (Homo sapiens), P83916 | actives 0.56% (n = 390,000) | Potency, µM (highest dose often 114 µM), without a hit: top-dose activity change, negative = inhibition, actives largely listed as inhibitors | AlphaScreen HP1-beta / biotin-H3K9me3 peptide binding; further: nearly all actives have a fitted effect of over 70% in size
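Compound inhibition of the preformed complex between 50 nM HP1-beta and 50 nM biotinylated H3K9me3 peptide was read by AlphaScreen. Buffer was PBS pH 7.4 with 0.01% Tween-20. Incubations ran 30 min at room temperature, with 10 ug/mL donor/acceptor beads.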
Numbers without * were called inactive; u = inconclusive; x = no result shown; [ ] = another dose, or the depositor's remark. The call rests on the fitted dose curve; in most records, active means well fitted curve in the direction sought with a large enough effect; inconclusive means small, poorly fitted or top-dose-only effect, or another doubt; inactive means no such curve, though single readings can be large; an effect the other way counts as inactive or inconclusive. Potency means the concentration at half of the fitted maximal effect.

SMILES | G9a inh | JMJD2A Tudor | PLK1 PBD block | Sfp inh | BAZ2B block | HP1b chromo inh
Cc1ccc(CN2CCSc3ccc(C(=O)NCc4ccco4)cc32)cc1 | 71µM* | -32% | -9% | 7% | -18% | -9%
CC(=O)C1=C(O)C(=O)N(Cc2ccco2)C1c1ccc(F)cc1 (centres undefined) | u | -19% | -2% | 45µM* | -15% | 25%
COc1ccc(NC(=O)c2cc3ccccc3o2)cc1 | 1% | -5% | -12% | 3% | -3% | 9%
COc1ccccc1NC(=S)NCc1ccccc1 | 17%[59 µM] | -12% | 0% | 11% | 12%[0.457 µM] | 42%
COc1ccc(NC(=O)c2csnn2)cc1 | u | -3% | x | x | -35% | 41%
CCn1c(C)c(C)c2cc(C(=O)NCCN3CCCCCC3)ccc21 | 50µM* | 45µM* | -17% | -25% | 22µM* | -6%
COc1ccc2c(c1)OC[C@H]1[C@H]2N2C(=O)[C@H](C)NC(=O)[C@@]2(C)[C@H]1c1ccccc1 | -4%[0.501 µM] | -12% | -2% | x | 5% | 22%
CCOc1ccccc1-n1cc2c(c1-c1ccc(OC)cc1)c(=O)n(C)c(=O)n2C | u | -30% | x | x | -24% | 7%
Cc1ccc(S(=O)(=O)NCCSCc2ccccc2)cc1 | 10µM* | -10% | -10% | -11% | 0% | 22%
O=[N+]([O-])c1ccccc1S(=O)(=O)Nc1ccc(S(=O)(=O)Nc2nccs2)cc1 | 45µM* | -24% | 27µM* | 4% | -21% | -14%
COCCNC(=S)N(CCc1c(C)[nH]c2ccc(C)cc12)Cc1ccco1 | 45µM* | u | -3% | 10% | 35µM* | -15%
O=C(CCC(=O)Nc1ccccc1)NNS(=O)(=O)c1ccc(Cl)cc1 | 6.3µM* | u | 19µM* | 56µM* | -19% | 28%
CC(=Cc1ccccc1)C=C1SC(=S)N(CCCC(=O)Nc2ccc(C(=O)O)cc2)C1=O | x | x | 24µM* | x | x | x
CCCCCC1CCC(C(=O)O)CC1 (centres undefined) | 4%[2.33 µM] | -3% | -9% | 0% | 4% | 19%
O=C1NC(=S)S/C1=C\c1ccc2ccccc2c1 | -5% | u | 30µM* | 3% | 50µM* | -5%
COc1ccc(-n2c(SCC(=O)Nc3nccs3)nnc2-c2ccccc2)cc1 | 2% | u | 27µM* | -2% | -1% | 6%
COc1ccccc1C(=O)NCCN1CCN(c2ccccc2)CC1 | x | -6% | -15% | -2% | 3% | 12%
COc1cccc(-n2cc(C(=O)NCc3ccccc3OC)c3ccccc3c2=O)c1 | -1%[59 µM] | -15% | x | x | -3% | 38%
CCCSCCCNC(=O)c1cc2n(n1)CCCN(Cc1ccc(C)cc1)C2=O | 50%[59 µM] | -11% | x | x | -8% | 38%
COc1cc(/C=N/NS(=O)(=O)c2ccc(C)c([N+](=O)[O-])c2)ccc1O | u | -9% | u | -27% | x | 15%
CC1CCCN(C(=O)C2CC(=O)N(c3ccc(Cl)cc3)C2)C1 (centres undefined) | 45µM* | -21% | -12% | -7% | -3% | -20%
CC(C)Nc1nc(C#N)nc(Nc2ccccc2)n1 | x | -16% | x | x | x | x
O=C(NCC1CCCO1)c1ccccc1NS(=O)(=O)c1cc([N+](=O)[O-])ccc1Cl (centres undefined) | x | -18% | 2% | x | x | 34%
Clc1ccc(CCNC(c2nnc(-c3ccccc3)o2)c2ccccc2Cl)cc1 (centres undefined) | 138%[59 µM] | 45% | x | x | 105% | 118%
CN1Cc2sccc2C(c2ccc(O)c(O)c2)C1 (centres undefined) | 8.4µM* | x | x | x | x | x
SMILES | G9a inh | JMJD2A Tudor | PLK1 PBD block | Sfp inh | BAZ2B block | HP1b chromo inh
CN1CCCc2cc(C=O)ccc21 | -49%[59 µM] | -10% | u | -13% | 9% | 28%
Cc1ccc(S(=O)(=O)N2CCN(C(=O)CSc3ncn[nH]3)CC2)c(C)c1 | u | -10% | -7% | x | 9% | 6%
CC(C)C[C@H](NC(=O)c1nc[nH]c1C(=O)N[C@@H](CC(C)C)C(=O)OC(C)(C)C)C(=O)OCc1ccccc1 | 3% | -22% | 3% | 34% | -5% | 37%
CC(C)C(=O)NC(c1ccco1)c1c(O)ccc2ccccc12 (centres undefined) | 32µM* | u | -8% | -2% | -34% | -5%
COc1ccc(C(=O)NCCn2cc(SCC(=O)NCCc3ccc(OC)c(OC)c3)c3ccccc32)cc1 | -44%[59 µM] | -21% | x | x | u | 17%
CC(C)=NNC(=O)c1c(O)c2ccccc2[nH]c1=O | x | 5% | 1% | -6% | -14% | 41%
COc1ccc(C(=O)NC2CC(C)(C)NC(C)(C)C2)cc1S(=O)(=O)N1CCOCC1 | x | x | -4% | x | x | x
CN(C)C(=S)NCc1ccccc1 | x | 25µM* | 2.7µM* | -6% | 3% | -5%
COc1ccc(-n2ncc3c(NCc4cccs4)ncnc32)cc1 | 5%[12.7 µM] | -8% | -3% | 4% | -10% | 26%
O=C(/C=C/c1ccc(O)c(O)c1)O[C@@H]1C[C@@](O)(C(=O)O)C[C@H](O)[C@@H]1O | x | x | x | 50µM* | x | x
Cc1c(C(=O)NCc2cccnc2)sc2nc(-c3ccccc3)cn12 | -4% | -10% | -1% | -2% | -3% | 39%
CC[C@H](C)[C@H](N)C(=O)N[C@@H](CCCNC(=N)N)C(=O)N[C@@H](CCC(N)=O)C(=O)NCC(=O)N1CCC[C@H]1C(=O)N[C@@H](CCCCN)C(=O)N[C@@H](CCC(=O)O)C(=O)N1CCC[C@H]1C(=O)N[C@@H](Cc1ccccc1)C(=O)N[C@@H](CCCNC(=N)N)C(=O)N[C@@H](CC(=O)O)C(=O)N[C@@H](Cc1ccc(O)cc1)C(=O)N[C@H](C(=O)N[C@@H](CC(=O)O)C(=O)N[C@@H](CCCNC(=N)N)C(=O)N[C@@H](Cc1ccccc1)C(=O)N[C@@H](Cc1ccc(O)cc1)C(=O)N[C@@H](CCCCN)C(=O)N[C@H](C(=O)N[C@@H](CC(C)C)C(=O)O)[C@@H](C)O)C(C)C | x | x | x | -1% | x | x
CCc1ccc([C@@H]2CC=C(C(=O)O)[C@H](c3ccc(F)cc3)N2S(=O)(=O)c2ccc(C)cc2)cc1 | 21%[2.33 µM] | -4% | u | x | 8% | 38%
N#Cc1c(-c2ccco2)cc(-c2ccccc2)[nH]c1=O | x | u | -20% | u | 71µM* | 21%
Cc1cccc(C(=O)Nc2cccc(NC(=O)c3ccccc3)c2)c1 | x | -17% | -1% | 2% | u | 11%
O=C(Nc1ccc(-c2csc(Nc3ccc(Cl)cc3)n2)cc1)c1ccccc1 | x | -11% | -13% | x | x | 25%
CN1CCN(C2=C(Cl)C(=O)c3ccccc3C2=O)CC1 | x | 22µM* | 9.5µM* | x | x | u
